For 8 compounds, inhibition results are on record in PubChem BioAssay.

Active and inactive are the calls of the source. No stated cut-off is given here; in the data, active means inhibition above about 30%; inactive means the rest.

This test relates to transactivating tegument protein VP16 (Human herpesvirus 1), Gal4-VP16 luciferase reporter. The test is described as follows: VP16 transactivation inhibitors, counter-screen for SRC3 inhibitor project, cell-based, luminescence, high throughput (AID 588794). The conditions noted are these: mammalian cells, VP16-driven luciferase reporter luminescence; at 3.6 µM; hits give high values. (A counterscreen serves to expose hits that act by an unwanted route or on another target.)
As a reminder, the inhibition is the drop in the measured response relative to a control, in per cent. Regarding `CCN(CC)C(=O)c1[nH]cnc1C(=O)N[C@@H](CCCCNC(=O)OC(C)(C)C)C(=O)OC(C)(C)C`, the inhibition is -3.67% (inactive).
For `COc1ccc(OCc2nn3c(-c4ccco4)nnc3s2)cc1` the value was -4.08% (inactive); for `O=C1N=c2ccccc2=C1c1sc(=O)[nH]c1O`, 2.71% (inactive); for `NCCCn1c(C(=O)c2cc(Cl)c(N)c(Cl)c2)c2ccc([N+](=O)[O-])cc2[n+]1[O-]`, 9.54% (inactive).
Under `CC(C)COc1ccc(C(=O)Nc2sc3c(c2C(=O)O)CC(C)(C)OC3)cc1` stands 68.5% (active); under `Cc1ccc(NC(=O)C2CCN(c3ncnc4c3nc3n4CCCCC3)CC2)cc1Cl`, -3.54% (inactive).
Under `Cc1cc(C(=O)Nc2ccncc2)c(C)o1` stands -9.44% (inactive).
Take `Cc1nnnn1/C(=C\c1ccccc1)C(=O)OCC(=O)Nc1cccc(S(=O)(=O)N(C)C)c1`: the inhibition is 13.2% (inactive).
